The sample as a whole holds a higher share of hits than the screen did.
mcGAS RapidFire – blocks mouse cGAS cGAMP production; recombinant mouse cGAS, cGAMP by RapidFire MS; inhibition, % at 12.5 µM; AID 1259397; Q8C6L5; hit rate 0.18% among 130,000;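 active means inhibition of cGAS enzyme activity at or above 60%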;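 further: enzyme stimulated by 45 bp dsDNA with ATP and GTP substrates; cGAMP share of summed cGAMP plus half ATP and half GTP signals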
The depositor's hits bear a star.

For O=C(c1ccc(F)cc1)N1CCSC12CCNCC2 the results were mcGAS RapidFire -4.
For N#Cc1cnc2c(C#N)cnn2c1N the results were mcGAS RapidFire -11.
Screening COc1ccc2c(c1)c(CCN1CCOCC1)c(C)n2C(=O)c1cccc(Cl)c1Cl returned mcGAS RapidFire -19.
N#Cc1ccc(NC(=O)CN2CCCCCCC2)cc1Cl was read as mcGAS RapidFire -6.
`CCCCOC(=O)C1CN1C(CC)C(=O)OC` (stereo not drawn) gave mcGAS RapidFire -17.
For CC(C)C[C@@H](CN)CC(=O)O the results were mcGAS RapidFire -4.
Screening O=[N+]([O-])c1ccc(O)c([N+](=O)[O-])c1 returned mcGAS RapidFire 96*.
Cc1cccc(NC(=O)c2cc3cccnc3n(Cc3ccccc3F)c2=O)c1 was read as mcGAS RapidFire -9.
For O=[N+]([O-])c1ccc(O)c(Cl)c1 the results were mcGAS RapidFire 9.
Cc1c(CC(=O)N2CCN(C(C)C)CC2)cnn1-c1ccccc1 was read as mcGAS RapidFire -17.
Screening Cc1noc(C)c1CNC(C)Cn1cncn1 (stereo not drawn) returned mcGAS RapidFire -11.
CC[C@@]1(O)C[C@H](O[C@H]2C[C@H](N(C)C)[C@H](O)[C@H](C)O2)c2c(cc3c(c2O)C(=O)c2c(O)cccc2C3=O)[C@H]1C(=O)OC was read as mcGAS RapidFire 98*.
For O/N=C1/C2CN3CCN(C2)CC1(c1ccccc1)C3 the results were mcGAS RapidFire -26.
`O=C1NCCN2CCN(C(=O)c3cnn4ccccc34)CC12` (stereo not drawn) gave mcGAS RapidFire -5.

Screening data as filed in PubChem.
